The source made the active and inactive calls. The calls were made as follows: active = hit-call score of the fitted dose curve at least 0.9, where 1 is the maximum; inactive = score below 0.9.
Key:
[1] = read-out: Interleukin-1 alpha (IL1a), IL1A (gene 3552); assay: BSK_KF3CT_IL1a: BioMAP Diversity Plus: KF3CT Assay for Interleukin-1 alpha (IL1a) Biomarker Activity (AID 2283070); details: primary human keratinocytes with fibroblasts; actives raise or lower the signal
Method in brief: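 Human keratinocyte plus foreskin fibroblast primary co-culture, sampled 24 h after chemical dosing. IL-1a measured by ELISA; responses fitted bidirectionally against DMSO baseline (negative control), so gain or loss of signal both count.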

[2] = read-out: TIMP metallopeptidase inhibitor 2 (TIMP2), TIMP2 (gene 7077); assay: BSK_KF3CT_TIMP2: BioMAP Diversity Plus: KF3CT Assay for TIMP metallopeptidase inhibitor 2 (TIMP2) Biomarker Activity (AID 2283071); details: primary human keratinocytes with fibroblasts; actives raise or lower the signal
Method in brief: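 Human primary keratinocyte/foreskin fibroblast co-culture dosed with chemical and sampled at 24 h. TIMP-2 levels quantified by ELISA; bidirectional fitting against DMSO negative control as baseline.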

[3] = read-out: Transforming growth factor beta 1 (TGFb1), TGFB1 (gene 7040); assay: BSK_KF3CT_TGFb1: BioMAP Diversity Plus: KF3CT Assay for Transforming growth factor beta 1 (TGFb1) Biomarker Activity (AID 2283072); details: primary human keratinocytes with fibroblasts; actives raise or lower the signal
Method in brief: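 Human keratinocyte plus foreskin fibroblast primary co-culture, dosed with chemical for 24 h. TGF-b1 quantified by ELISA. Activity fitted bidirectionally against DMSO negative control as baseline.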

[4] = read-out: C-C motif chemokine 2 (Homo sapiens) (UniProt P13500); assay: BSK_KF3CT_MCP1: BioMAP Diversity Plus: KF3CT Assay for Monocyte Chemoattractant Protein 1 (MCP1/CCL2) Biomarker Activity (AID 2283073); details: primary human keratinocytes with fibroblasts; actives raise or lower the signal
Method in brief: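 Human keratinocyte–foreskin fibroblast co-culture; MCP-1 measured by ELISA 24 h after dosing. Bidirectional fit vs DMSO; cytotoxicity tracked by SRB total protein in parallel cultures.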

[5] = read-out: Matrix Metallopeptidase 9 (MMP9), MMP9 (gene 4318); assay: BSK_KF3CT_MMP9: BioMAP Diversity Plus: KF3CT Assay for Matrix Metallopeptidase 9 (MMP9) Biomarker Activity (AID 2283074); details: primary human keratinocytes with fibroblasts; actives raise or lower the signal;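 as to AC50: MMP9 protein level quantified by ELISA in the co-culture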
Method in brief: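 Keratinocyte plus foreskin fibroblast human primary skin co-culture was dosed with chemical and MMP-9 was quantified by ELISA 24 h later. Bidirectional curve fitting used DMSO as negative control and activity baseline.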

[6] = read-out: urokinase plasminogen activator (uPA), PLAU (gene 5328); assay: BSK_KF3CT_uPA: BioMAP Diversity Plus: KF3CT Assay for urokinase plasminogen activator (uPA) Biomarker Activity (AID 2283075); details: primary human keratinocytes with fibroblasts; actives raise or lower the signal
Method in brief: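 Human keratinocyte plus foreskin fibroblast primary co-culture exposed to chemical for 24 h. uPA levels were quantified by ELISA, and activity was fitted bidirectionally against a DMSO negative-control baseline.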

CD40, CD40 (gene 958) [7] = assay: BSK_LPS_CD40: BioMAP Diversity Plus: LPS Assay for CD40 Biomarker Activity (AID 2283076); details: primary human HUVEC with PBMC; actives raise or lower the signal
Method in brief: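 HUVEC plus PBMC co-culture stimulated with LPS; CD40 quantified by ELISA 24 h after compound dosing. Fitting was bidirectional relative to DMSO. SRB staining of parallel cultures flagged overt cytotoxicity.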

[8] = read-out: E-selectin (Homo sapiens) (UniProt P16581); assay: BSK_LPS_Eselectin: BioMAP Diversity Plus: LPS Assay for Eselectin Biomarker Activity (AID 2283077); details: primary human HUVEC with PBMC; actives raise or lower the signal
Method in brief: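 Human umbilical vein endothelial cells co-cultured with PBMC under LPS stimulation; cell-surface E-selectin measured by ELISA 24 h after dosing. Change in either direction versus DMSO, with SRB total-protein staining in parallel cultures for cytotoxicity.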

[9] = read-out: Interleukin-8 (IL8), CXCL8 (gene 3576); assay: BSK_LPS_IL8: BioMAP Diversity Plus: LPS Assay for Interleukin-8 (IL8) Biomarker Activity (AID 2283078); details: primary human HUVEC with PBMC; actives raise or lower the signal
Method in brief: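 Human umbilical vein endothelial cells co-cultured with PBMC, LPS-stimulated, exposed to compound for 24 h. IL-8 quantified by ELISA; fitted in both directions against DMSO, with SRB total-protein staining of parallel cultures for cytotoxicity.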

[10] = BSK_LPS_SRB: Viability Assessment in the BioMAP Diversity Plus: LPS Assay (AID 2283079); details: primary human HUVEC with PBMC;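 also: total protein by sulforhodamine B absorbance as a cytotoxicity measure; measured one day after compound addition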
Method in brief: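 Co-culture of human umbilical vein endothelial cells and PBMC, read 24 h after dosing. Total protein by 0.1% SRB staining after 10% TCA fixation, absorbance at 560 nm; bidirectional fit against DMSO.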

[11] = read-out: Interleukin-1 alpha (IL1a), IL1A (gene 3552); assay: BSK_LPS_IL1a: BioMAP Diversity Plus: LPS Assay for Interleukin-1 alpha (IL1a) Biomarker Activity (AID 2283080); details: primary human HUVEC with PBMC; actives raise or lower the signal
Method in brief: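 Human umbilical vein endothelial cells co-cultured with PBMC and stimulated with LPS; IL-1a measured by ELISA 24 h after dosing. Bidirectional fitting against DMSO; cytotoxicity checked by SRB staining in parallel cultures.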

[12] = read-out: Monocyte Chemoattractant Protein-1 (MCP1), CCL2 (gene 6347); assay: BSK_LPS_MCP1: BioMAP Diversity Plus: LPS Assay for Monocyte Chemoattractant Protein-1 (MCP1) Biomarker Activity (AID 2283081); details: primary human HUVEC with PBMC; actives raise or lower the signal
Method in brief: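 Human umbilical vein endothelial cells co-cultured with PBMC, LPS-stimulated; secreted MCP-1 measured by ELISA 24 h after compound addition. Bidirectional curve fitting against DMSO baseline; SRB total-protein staining in parallel cultures for cytotoxicity.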

[13] = BSK_LPS_PGE2: BioMAP Diversity Plus: LPS Assay for Prostaglandin E2 (PGE2) Biomarker Activity (AID 2283082); details: primary human HUVEC with PBMC; actives raise or lower the signal
Method in brief: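 HUVEC plus PBMC co-culture stimulated with LPS; secreted PGE2 quantified by ELISA 24 h after chemical dosing. Activity fitted bidirectionally against DMSO as negative control and baseline; parallel SRB total-protein staining served as cytotoxicity check.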

[14] = read-out: Macrophage colony-stimulating factor (MCSF), CSF1 (gene 1435); assay: BSK_LPS_MCSF: BioMAP Diversity Plus: LPS Assay for Macrophage colony-stimulating factor (MCSF) Biomarker Activity (AID 2283083); details: primary human HUVEC with PBMC; actives raise or lower the signal
Method in brief: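 HUVEC–PBMC co-culture, M-CSF measured by ELISA 24 h after chemical dosing. Fitted in both directions relative to DMSO as negative control; overt cytotoxicity assessed by SRB total-protein staining in parallel cultures.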

[15] = read-out: Tumor necrosis factor (Homo sapiens) (UniProt P01375); assay: BSK_LPS_TNFa: BioMAP Diversity Plus: LPS Assay for Tumour Necrosis Factor alpha (TNFa) Biomarker Activity (AID 2283085); details: primary human HUVEC with PBMC; actives raise or lower the signal;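 as to AC50: TNFa protein level quantified by ELISA in the co-culture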
Method in brief: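 Human umbilical vein endothelial cells co-cultured with PBMC were exposed to test chemical and TNFa measured by ELISA 24 h after dosing. Bidirectional curve fitting was done relative to DMSO as negative control and baseline.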

[16] = read-out: Vascular cell adhesion molecule 1 (VCAM1), VCAM1 (gene 7412); assay: BSK_LPS_VCAM1: BioMAP Diversity Plus: LPS Assay for Vascular cell adhesion molecule 1 (VCAM1) Biomarker Activity (AID 2283086); details: primary human HUVEC with PBMC; actives raise or lower the signal
Method in brief: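 Human umbilical vein endothelial cells co-cultured with peripheral blood mononuclear cells under LPS stimulation were exposed to test chemical for 24 h. VCAM-1 levels were then measured by ELISA, with bidirectional curve fitting relative to DMSO as negative control and baseline.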

CD38, CD38 (gene 952) = assay: BSK_SAg_CD38: BioMAP Diversity Plus: SAg Assay for CD38 Biomarker Activity (AID 2283087); details: primary human HUVEC with PBMC; actives raise or lower the signal
Method in brief: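 Fluorescence ELISA of cell-surface CD38 served as the read-out, with either increase or decrease fitted against DMSO controls. Cells were a human umbilical vein endothelium plus PBMC co-culture under SEB/TSST-1 stimulation, measured 24 h after dosing.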

CD40, CD40 (gene 958) [17] = assay: BSK_SAg_CD40: BioMAP Diversity Plus: SAg Assay for CD40 Biomarker Activity (AID 2283088); details: primary human HUVEC with PBMC; actives raise or lower the signal
Method in brief: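 HUVEC plus PBMC co-culture, superantigen-activated, with CD40 read by ELISA 24 h after dosing. Curves fitted in both directions against DMSO. Overt cytotoxicity checked by parallel SRB total-protein staining.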

CD69, CD69 (gene 969) = assay: BSK_SAg_CD69: BioMAP Diversity Plus: SAg Assay for CD69 Biomarker Activity (AID 2283089); details: primary human HUVEC with PBMC; actives raise or lower the signal;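 as to AC50: cell surface CD69 protein quantified by ELISA with fluorescence detection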
Method in brief: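 ELISA, fluorescence read-out: CD69 on human umbilical vein endothelial cell + PBMC co-culture, 24 h post-dosing. Gain or loss of signal fitted bidirectionally against DMSO baseline.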

[18] = read-out: Tissue Factor, F3 (gene 2152); assay: BSK_LPS_TissueFactor: BioMAP Diversity Plus: LPS Assay for Tissue Factor Biomarker Activity (AID 2283084); details: primary human HUVEC with PBMC; actives raise or lower the signal
Method in brief: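 Human umbilical vein endothelial cells co-cultured with PBMC were dosed with compound. Cell-surface CD142 was measured by ELISA 24 h later. Activity was fitted bidirectionally against DMSO, with SRB total-protein staining in parallel cultures for cytotoxicity.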

Measured: AC50

Chain of Tumor necrosis factor (Homo sapiens) (P01375 whole entry, looked up): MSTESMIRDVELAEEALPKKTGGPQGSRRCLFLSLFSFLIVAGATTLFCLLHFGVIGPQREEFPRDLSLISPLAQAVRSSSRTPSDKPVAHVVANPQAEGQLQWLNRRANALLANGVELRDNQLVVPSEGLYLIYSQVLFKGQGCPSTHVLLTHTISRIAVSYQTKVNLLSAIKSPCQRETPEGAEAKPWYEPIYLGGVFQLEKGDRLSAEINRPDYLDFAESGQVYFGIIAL
Chain of E-selectin (Homo sapiens) (P16581 whole entry, looked up): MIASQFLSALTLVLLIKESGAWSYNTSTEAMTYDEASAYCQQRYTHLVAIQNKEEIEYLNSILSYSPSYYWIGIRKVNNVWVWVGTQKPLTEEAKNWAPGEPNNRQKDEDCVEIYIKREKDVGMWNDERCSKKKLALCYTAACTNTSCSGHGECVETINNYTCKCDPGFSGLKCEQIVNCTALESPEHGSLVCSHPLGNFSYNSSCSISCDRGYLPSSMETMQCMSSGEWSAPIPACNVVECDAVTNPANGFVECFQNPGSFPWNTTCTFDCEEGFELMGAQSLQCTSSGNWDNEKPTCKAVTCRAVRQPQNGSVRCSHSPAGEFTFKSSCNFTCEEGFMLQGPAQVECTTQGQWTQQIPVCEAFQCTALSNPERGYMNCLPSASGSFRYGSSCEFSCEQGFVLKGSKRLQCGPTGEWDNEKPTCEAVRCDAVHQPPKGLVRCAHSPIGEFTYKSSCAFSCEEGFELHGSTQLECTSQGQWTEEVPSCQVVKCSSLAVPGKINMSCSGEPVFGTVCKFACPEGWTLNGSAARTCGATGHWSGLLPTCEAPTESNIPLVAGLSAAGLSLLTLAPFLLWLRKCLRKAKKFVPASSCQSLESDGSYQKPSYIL

Cc1cccc(O)c1C
not listed: [18]
inactive: all other assays above

CCCCCCCC/C=C\CCCCCCCC(=O)OC[C@@H](O)[C@H]1OC[C@H](O)[C@H]1O
inactive: all assays above

C[C@]12C=CC(=O)C=C1CC[C@H]1[C@@H]3C[C@@H](O)[C@](O)(C(=O)CO)[C@@]3(C)C[C@H](O)[C@@]12F
active: [15] 0.557 µM
inactive: all other assays above

COCc1nnc(-c2ccc[n+]([O-])c2)n1-c1c(Cl)c(Cl)cc2[nH]c(=O)c(=O)[nH]c12
not listed: [18]
inactive: all other assays above

COc1cc(C(C)C)c2c(c1)S(=O)(=O)N(COc1cc(=O)n3cccc(OCCN4CCCCC4)c3n1)C2=O
active: [1] 5 µM | [4] 2.78 µM | [5] 7.75 µM | CD40, CD40 (gene 958) [7] 6.39 µM | [8] 8.03 µM | [14] 5 µM | [16] 6.02 µM | CD40, CD40 (gene 958) [17] 5 µM | CD69, CD69 (gene 969) 5 µM
inactive: all other assays above

CCCc1ccccc1
not listed: [18]
inactive: all other assays above

CCCCCOC(C)=O
active: [15] 10.1 µM
not listed: [18]
inactive: all other assays above

From PubChem BioAssay (EPA / NIEHS)
